Rows were chosen to be rich in hits. Some 12% of all compounds tested hit in one or more screens of this group.
OTUD3 inh: inhibitors of human OTUD3 deubiquitinase. OTU domain-containing protein 3 (Homo sapiens), Q5T2D3. purified OTUD3, Ub-rhodamine fluorescence, 2 h. inhibition, % at 25 µM. 47,000 compounds, 0.7% hits
Target sequence (Q5T2D3 whole entry, looked up, the tested form may be a part): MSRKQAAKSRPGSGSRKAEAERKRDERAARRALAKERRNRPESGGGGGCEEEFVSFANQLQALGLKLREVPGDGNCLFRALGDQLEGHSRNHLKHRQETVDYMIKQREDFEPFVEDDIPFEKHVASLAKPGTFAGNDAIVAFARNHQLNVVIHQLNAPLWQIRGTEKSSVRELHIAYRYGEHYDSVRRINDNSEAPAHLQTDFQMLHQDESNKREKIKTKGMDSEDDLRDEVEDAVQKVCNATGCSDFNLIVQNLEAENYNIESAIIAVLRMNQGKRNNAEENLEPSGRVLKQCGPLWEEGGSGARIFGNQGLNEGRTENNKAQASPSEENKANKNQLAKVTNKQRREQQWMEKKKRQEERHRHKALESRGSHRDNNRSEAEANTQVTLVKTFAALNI
USP17 inh: inhibitors of human USP17 deubiquitinase. inhibition, % at 50 µM. 47,000 compounds, 6.5% hits. purified USP17, Ub-rhodamine cleavage fluorescence, 3 h. Ubiquitin carboxyl-terminal hydrolase 17-like protein 5 (Homo sapiens), A8MUK1
USP30 block: inhibitors of human USP30 deubiquitinase; Ubiquitin carboxyl-terminal hydrolase 30 (Homo sapiens), Q70CQ3; purified USP30, Ub-rhodamine cleavage fluorescence; inhibition, % at 25 µM; 47,000 compounds, 5.3% hits
USP28 inh: inhibitors of human USP28 deubiquitinase | AID 1645857, 2021 | purified USP28, Ub-rhodamine cleavage fluorescence, 30 min | 47,000 compounds, 3% hits | inhibition, % at 25 µM
Numbers without * were called inactive; i = inactive; x = no result shown. Rule as the data show it: active = inhibition above about 30%; inactive = the rest.

SMILES | OTUD3 inh | USP17 inh | USP30 block | USP28 inh
Cc1nnc(-c2cn(CC(=O)N3CCc4ccccc43)c3ccccc23)o1 | 3 | 29 | -7 | 1
COc1nc(OC)nc(N2CCC(NC(=O)C(Cc3ccccc3F)NC(C)=O)CC2)n1 (centres undefined) | 3 | 14 | 42* | 5
O=C(c1cnc2[nH][nH]c(=O)c2c1)c1cc(Cl)cc(Cl)c1O | 71* | 89* | 46* | 55*
CC(=O)c1cccc(NC(=O)C2CSC3(C)CCC(=O)N23)c1 (centres undefined) | 11 | 3 | 5 | 2
O=C(NCc1ccc(F)cc1)C1CCN(C(=O)c2cc(-c3ccccn3)n[nH]2)CC1 | 0 | -1 | 8 | -1
COc1ccc(NC(=O)Cn2c(=O)n(CCCC(=O)NC3CCCC3)c(=O)c3cc(Cl)ccc32)cc1 | -17 | -4 | -5 | -22
CCOc1ccc(C(=O)CN2C(=O)COc3ccccc3C2=O)cc1F | 0 | -7 | -12 | -2
Cc1cccc(NC(=O)Cn2cccc(S(=O)(=O)N3CCCCCC3)c2=O)c1 | -8 | -16 | -18 | -9
CC(C)CNC(=O)c1cc(=O)[nH]c2ccc(S(=O)(=O)Nc3ccc(F)cc3)cc12 | 7 | 36* | 25 | 7
O=C(NCc1ccccc1)C1CCCN(c2nnc3c(Cl)cccn23)C1 (centres undefined) | -4 | -4 | -20 | 2
CCOC(=O)Cc1cc(=O)n2[nH]c(-c3ccc(C)cc3)cc2n1 | 5 | 31* | -138 | 17
C[C@H](NC(=O)c1ccc(Cl)cc1Cl)C(=O)NCc1ccco1 | 0 | -6 | -2 | -5
Cc1ccccc1Cn1c(C(=O)O)c(CNCCc2c[nH]c3ccccc23)c2ccccc21 | -8 | x | -44 | 3
CC(CCc1ccccc1)NC(=O)Cn1cccc1C(=O)c1ccccc1 (centres undefined) | 4 | 14 | 15 | 38*
O=C(c1csc2ccccc12)N1CCN(c2ccc(Cl)c(Cl)c2)CC1 | 8 | 1 | 33* | 6
O=c1c(-c2ccc(O)cc2)coc2cc(O)cc(O)c12 | -10 | -6 | -4 | -7
CC(=O)c1cccc(NC(=O)c2ccc(-c3csc(C)n3)cc2)c1 | -6 | 53* | -50 | 21
Cn1ncc2c(N3CCSCC3)nc(C(=O)Nc3ccc(F)cc3)nc21 | 10 | 17 | 24 | 7
Cc1ccsc1CNC(=O)Nc1ccc(C(F)(F)F)cc1 | 9 | 43* | 27 | 16
COC1C(CO)O[C@@H](O[C@H](C[C@@]2(C)[C@H](C)CCC(=O)[C@@H]2C)/C(C)=C/Cc2c(O)c(Cl)c(C)c(C=O)c2O)C(O)C1O (some centres undefined) | 3 | 11 | 27 | 4
COc1ccc(S(=O)(=O)N2CCCCC2)cc1NC(=O)c1ccc(OCC2CCCO2)cc1 (centres undefined) | 5 | 20 | 47* | 11
Cc1ncc(CO)c2c1Oc1nc(-c3cccc(Cl)c3)nc(SCC(=O)N3CCCCC3)c1C2 | 22 | 82* | -1 | 19
O=C(c1cc(C2CC2)nn1-c1ccccc1)N1CCN(c2ccc(O)cc2)CC1 | -4 | 19 | 3 | 0
CCCN1Cc2cccc(C(=O)NCc3ccc(OC)cc3)c2C1=O | -3 | -21 | 1 | 11
Cc1ccc(-c2cc3nccc(C4CCCNC4)n3n2)cc1 (centres undefined) | -1 | 1 | 12 | 40*
SMILES | OTUD3 inh | USP17 inh | USP30 block | USP28 inh
Cc1noc(-c2cccn(Cc3cccc(C(F)(F)F)c3)c2=O)n1 | 12 | 13 | 14 | 76*
Cc1ccccc1-c1nc(CS(=O)(=O)CC(=O)Nc2ccccc2Cl)c(C)o1 | 1 | 11 | 4 | -5
O=C(Nc1ccc(C(F)(F)F)cc1)C1CCN(S(=O)(=O)c2cccnc2)CC1 | -17 | -9 | -11 | -6
Cc1nc(SCC(=O)Nc2ccc(Cl)c(Cl)c2)c2oc3ccccc3c2n1 | 6 | 12 | 9 | 3
O=C(Nc1ccccc1-c1nc2ccccc2[nH]1)c1sc2ccccc2c1Cl | -8 | 83* | 4 | -6
Cc1nn(-c2ccccc2)c2c1[C@@H](c1ccc3c(c1)OCCO3)[C@H](NC(=O)c1ccccc1)C(=O)N2 | -7 | -2 | -24 | -10
COc1ccccc1CNC(=O)CS(=O)(=O)Cc1nc(-c2ccccc2F)oc1C | -23 | 58* | 16 | 15
O=C(Cc1ccc(-n2c(=O)c3sccc3n(Cc3ccc(F)cc3)c2=O)cc1)NCCc1ccccc1 | -8 | 67* | x | x
O=C(CC1Oc2ccccc2NC1=O)Nc1ccccc1Br (centres undefined) | -19 | 59* | -16 | -7
Cc1nc(-c2cccc(NC(=O)c3ccccc3F)c2)no1 | -1 | 2 | 0 | 21
CCOc1ccc2nc(NC(=O)C3CCN(S(=O)(=O)c4ccc5c(c4)CC(C)N5C(C)=O)CC3)sc2c1 (centres undefined) | -11 | 13 | 50* | -11
CC1=C(c2ccccc2)S(=O)(=O)N(CC(=O)Nc2cccc(F)c2)C1=O | -3 | 1 | -15 | -1
COc1cccc(NC(=O)CN2C(=O)C3CCCC3=Nc3ccccc32)c1 (centres undefined) | 8 | 16 | 9 | 13
CCn1c(SCc2nc(-c3ccccc3)no2)nnc1-c1ccc2c(c1)OCCO2 | 8 | 6 | 15 | 8
O=C(COC(=O)C(Cc1c[nH]c2ccccc12)NC(=O)c1ccccc1Cl)c1ccc([N+](=O)[O-])cc1 (centres undefined) | 0 | 17 | 38* | 13
COc1cc(OC)nc(N2CCN(C(=O)c3ccccc3NC(=O)c3ccc(C(C)(C)C)cc3)CC2)n1 | 10 | 2 | 4 | 2
Cc1c(C2CCN(S(=O)(=O)c3ccc(C(C)(C)C)cc3)CC2)c2ccccc2n1CC(=O)N1CCCC1 | -57 | -77 | -288 | -84
Cc1cccc(N2C(=O)/C(=C\c3ccc(N4CCOCC4)s3)c3ccccc3C2=O)c1 | -11 | 42* | -50 | -10
Cc1ccccc1-c1nc(Cn2ccnc2C)no1 | 2 | 9 | 14 | 32*
CCOc1ccc(C(=O)CCC(=O)Nc2cccc(S(=O)(=O)Nc3cccc(Cl)c3)c2)cc1 | -8 | 32* | -47 | -3
COc1cccc(CN2CCC3(CC2)OC(C(=O)Nc2ccccc2)Cn2ccnc23)c1 (centres undefined) | 9 | 1 | 6 | 1
c1cc(-c2noc(C3CCCCC3)n2)cc(N2CCOCC2)n1 | 0 | 4 | 6 | 2
CC(=O)c1ccc(N2C(=O)N(Cc3cccc([N+](=O)[O-])c3)c3ccccc3S2(=O)=O)cc1 | 15 | 14 | 53* | 18
CCc1cc(=O)n(CC(=O)NCc2ccc(F)cc2)c(N2CCOCC2)n1 | 12 | 22 | 31* | 6
Cc1ccccc1NC(=O)c1ccc2c(c1)CC(c1ccccc1)OC2=O (centres undefined) | 1 | 5 | 23 | 0
COc1ccc(NC(C)=O)cc1S(=O)(=O)N(CC(=O)Nc1ccc(C)cc1)CC(=O)Nc1ccc(C)cc1 | -5 | 34* | 19 | -8
Cc1ncc(CN2CCCN(c3cc(-c4ccc5ccccc5c4)ncn3)CC2)[nH]1 | -3 | 6 | -28 | -1
Cc1cc(C)c2[nH]c(C(=O)NCc3c(C)n[nH]c3C)c(C)c2c1 | -27 | 18 | 1 | -6
COc1ccc(Cl)cc1S(=O)(=O)N(C)CC(=O)Nc1ccc2c(c1)OCCO2 | -10 | -15 | -13 | -7
